Laboratory results reported in PubChem BioAssay (EPA / NIEHS).
Calls of active or inactive are those of the source. How the source made its calls: active means hit-call score of the fitted dose curve at least 0.9, where 1 is the maximum; inactive means score below 0.9.

Tests used:
[1] = read-out: Thrombomodulin, THBD (gene 7056); test: BSK_CASM3C_Thrombomodulin: BioMAP Diversity Plus: CASM3C Assay for Thrombomodulin Biomarker Activity (AID 2283051); conditions: primary human coronary artery smooth muscle cells; actives raise or lower the signal;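 further: thrombomodulin protein level measured by ELISA 24 h after dosing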
[2] = read-out: Tissue Factor, F3 (gene 2152); test: BSK_CASM3C_TissueFactor: BioMAP Diversity Plus: CASM3C Assay for Tissue Factor Biomarker Activity (AID 2283052); conditions: primary human coronary artery smooth muscle cells; actives raise or lower the signal;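 further: cell surface tissue factor protein level read by ELISA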
[3] = read-out: Urokinase-type plasminogen activator receptor (uPAR), PLAUR (gene 5329); test: BSK_CASM3C_uPAR: BioMAP Diversity Plus: CASM3C Assay for Urokinase-type plasminogen activator receptor (uPAR) Biomarker Activity (AID 2283054); conditions: primary human coronary artery smooth muscle cells; actives raise or lower the signal;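 further: cell-surface uPAR protein level quantified by ELISA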
[4] = read-out: Vascular cell adhesion molecule 1 (VCAM1), VCAM1 (gene 7412); test: BSK_CASM3C_VCAM1: BioMAP Diversity Plus: CASM3C Assay for Vascular cell adhesion molecule 1 (VCAM1) Biomarker Activity (AID 2283055); conditions: primary human coronary artery smooth muscle cells; actives raise or lower the signal;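 further: VCAM-1 protein level quantified by ELISA on the cells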
[5] = read-out: Collagen III, COL3A1 (gene 1281); test: BSK_hDFCGF_CollagenIII: BioMAP Diversity Plus: hDFCGF Assay for Collagen III Biomarker Activity (AID 2283056); conditions: primary human foreskin fibroblasts; actives raise or lower the signal
Outline: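 Cells: human foreskin fibroblasts, primary. Dosing followed by 24 h incubation, then ELISA for collagen III. Both increases and decreases scored relative to DMSO.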

[6] = read-out: Epidermal growth factor receptor (EGFR), EGFR (gene 1956); test: BSK_hDFCGF_EGFR: BioMAP Diversity Plus: hDFCGF Assay for Epidermal growth factor receptor (EGFR) Biomarker Activity (AID 2283057); conditions: primary human foreskin fibroblasts; actives raise or lower the signal
Outline: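 ELISA readout of EGFR on human dermal fibroblasts (primary foreskin cells), 24 h post-dosing; bidirectional curve fit vs DMSO baseline, gain or loss of signal scored.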

[7] = read-out: Interleukin-8 (IL8), CXCL8 (gene 3576); test: BSK_hDFCGF_IL8: BioMAP Diversity Plus: hDFCGF Assay for Interleukin-8 (IL8) Biomarker Activity (AID 2283058); conditions: primary human foreskin fibroblasts; actives raise or lower the signal
Outline: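 IL-8 levels from compound-treated primary human fibroblasts were read by ELISA at 24 h, with DMSO serving as baseline for bidirectional fitting.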

[8] = BSK_hDFCGF_Proliferation: Cell Proliferation Assessment in the BioMAP Diversity Plus: hDFCGF Assay (AID 2283059); conditions: primary human foreskin fibroblasts;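 further: curves fitted for both rise and fall of signal versus DMSO baseline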
Outline: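 Total protein read at 560 nm after 0.1% SRB staining of TCA-fixed human skin fibroblasts, […]. Activity is fitted in both directions relative to DMSO as baseline.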

[9] = read-out: Macrophage colony-stimulating factor (MCSF), CSF1 (gene 1435); test: BSK_hDFCGF_MCSF: BioMAP Diversity Plus: hDFCGF Assay for Macrophage colony-stimulating factor (MCSF) Biomarker Activity (AID 2283060); conditions: primary human foreskin fibroblasts; actives raise or lower the signal
Outline: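 M-CSF levels, determined by ELISA, are taken at 24 h after dosing human skin fibroblasts. Responses in either direction are fitted with DMSO serving as the baseline.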

[10] = BSK_hDFCGF_SRB: Viability Assessment in the BioMAP Diversity Plus: hDFCGF Assay (AID 2283061); conditions: primary human foreskin fibroblasts;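 further: cells exposed to compound for 24 h before the read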
Outline: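 Cells were dosed with test chemical, cultured 24 h, fixed with 10% TCA, then stained with 0.1% SRB and read at 560 nm. The fibroblasts were human foreskin primary cells, and DMSO served as baseline.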

[11] = read-out: TIMP metallopeptidase inhibitor 1 (TIMP1), TIMP1 (gene 7076); test: BSK_hDFCGF_TIMP1: BioMAP Diversity Plus: hDFCGF Assay for TIMP metallopeptidase inhibitor 1 (TIMP1) Biomarker Activity (AID 2283062); conditions: primary human foreskin fibroblasts; actives raise or lower the signal
Outline: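 Fibroblasts from human foreskin are treated with test chemical and harvested at 24 h. TIMP-1 is quantified by ELISA, and gain or loss of signal is scored against DMSO.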

[12] = read-out: Monokine induced gamma interferon (MIG), CXCL9 (gene 4283); test: BSK_hDFCGF_MIG: BioMAP Diversity Plus: hDFCGF Assay for Monokine induced gamma interferon (MIG) Biomarker Activity (AID 2283063); conditions: primary human foreskin fibroblasts; actives raise or lower the signal
Outline: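 MIG signal, determined by ELISA, reflects 24 h chemical exposure of human skin primary fibroblasts. DMSO serves as negative control and baseline.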

[13] = read-out: Matrix Metallopeptidase 1 (MMP1), MMP1 (gene 4312); test: BSK_hDFCGF_MMP1: BioMAP Diversity Plus: hDFCGF Assay for Matrix Metallopeptidase 1 (MMP1) Biomarker Activity (AID 2283064); conditions: primary human foreskin fibroblasts; actives raise or lower the signal
Outline: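 ELISA read-out of MMP1 from human foreskin fibroblasts (primary skin cells), 24 h post-dose. Gain or loss of signal was fitted bidirectionally versus DMSO negative control; cytotoxicity was checked by SRB in parallel cultures.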

[14] = read-out: Vascular cell adhesion molecule 1 (VCAM1), VCAM1 (gene 7412); test: BSK_hDFCGF_VCAM1: BioMAP Diversity Plus: hDFCGF Assay for Vascular cell adhesion molecule 1 (VCAM1) Biomarker Activity (AID 2283065); conditions: primary human foreskin fibroblasts; actives raise or lower the signal;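 on AC50: VCAM-1 protein level quantified by ELISA after 24 h chemical exposure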
Outline: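 Cells are dosed, cultured for 24 h, then VCAM-1 is quantified by ELISA; signal increases and decreases are both fitted relative to DMSO.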

[15] = read-out: Plasminogen activator inhibitor-1 (PAI1), SERPINE1 (gene 5054); test: BSK_hDFCGF_PAI1: BioMAP Diversity Plus: hDFCGF Assay for Plasminogen activator inhibitor-1 (PAI1) Biomarker Activity (AID 2283066); conditions: primary human foreskin fibroblasts; actives raise or lower the signal
Outline: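 ELISA readout of PAI-1 from primary human skin fibroblast cultures, 24 h after compound addition. Gain or loss of signal was fitted bidirectionally against DMSO baseline.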

[16] = read-out: Intercellular Adhesion Molecule 1 (ICAM1), ICAM1 (gene 3383); test: BSK_KF3CT_ICAM1: BioMAP Diversity Plus: KF3CT Assay for Intercellular Adhesion Molecule 1 (ICAM1) Biomarker Activity (AID 2283067); conditions: primary human keratinocytes with fibroblasts; actives raise or lower the signal
Outline: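 Dose the keratinocyte/fibroblast co-culture, wait 24 h, measure ICAM-1 by ELISA, then fit increases or decreases against DMSO. Cytotoxicity is checked in parallel cultures by SRB total-protein staining.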

[17] = read-out: Interferon-gamma inducible Protein 10 (IP10), CXCL10 (gene 3627); test: BSK_KF3CT_IP10: BioMAP Diversity Plus: KF3CT Assay for Interferon-gamma inducible Protein 10 (IP10) Biomarker Activity (AID 2283068); conditions: primary human keratinocytes with fibroblasts; actives raise or lower the signal
Outline: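 Human keratinocyte plus foreskin fibroblast primary co-culture exposed to test chemical for 24 h; IP-10 measured by ELISA. Concentration-response fitted bidirectionally against DMSO control as baseline.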

[18] = read-out: Interleukin-1 alpha (IL1a), IL1A (gene 3552); test: BSK_KF3CT_IL1a: BioMAP Diversity Plus: KF3CT Assay for Interleukin-1 alpha (IL1a) Biomarker Activity (AID 2283070); conditions: primary human keratinocytes with fibroblasts; actives raise or lower the signal
Outline: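 Primary skin co-culture (keratinocytes, foreskin fibroblasts), 24 h exposure; ELISA for IL-1a; bidirectional curve fit vs DMSO.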

[19] = read-out: Interferon-gamma inducible Protein 10 (IP10), CXCL10 (gene 3627); test: BSK_hDFCGF_IP10: BioMAP Diversity Plus: hDFCGF Assay for Interferon-gamma inducible Protein 10 (IP10) Biomarker Activity (AID 2283053); conditions: primary human foreskin fibroblasts; actives raise or lower the signal
Outline: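 ELISA read-out of IP-10 (CXCL10) from primary human skin fibroblasts, 24 h after compound addition. Gain or loss of signal versus DMSO baseline, bidirectional curve fitting.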

Measured: AC50

CCOP(=S)(OCC)SCCSCC
inactive: [1] | [2] | [3] | [4] | [5] | [6] | [7] | [8] | [9] | [10] | [11] | [12] | [13] | [15] | [16] | [18]
active: [14] 36.9 µM | [17] 37 µM

CCc1cccc(C)c1N(C(=O)CCl)C(C)COC (stereo unspecified)
inactive: [1] | [2] | [3] | [4] | [5] | [6] | [7] | [9] | [10] | [11] | [12] | [13] | [14] | [16] | [18]
active: [19] 20 µM | [8] 16.1 µM | [17] 33.2 µM

CCC(CC)Nc1c([N+](=O)[O-])cc(C)c(C)c1[N+](=O)[O-]
active: [1] 16.3 µM | [19] 20 µM | [8] 29.2 µM | [9] 13.5 µM | [12] 11.8 µM | [13] 6.93 µM | [14] 11.9 µM | [17] 13.8 µM
inactive: [2] | [3] | [4] | [5] | [6] | [7] | [10] | [11] | [15] | [16] | [18]

CCC(=NOC/C=C/Cl)C1=C(O)CC(C2CCOCC2)CC1=O (stereo unspecified)
inactive: [1] | [2] | [19] | [3] | [4] | [5] | [6] | [7] | [8] | [9] | [10] | [11] | [12] | [13] | [14] | [15] | [16] | [17] | [18]

CON=C(C(=O)OC)c1ccccc1CON=C(C)c1cccc(C(F)(F)F)c1
inactive: [1] | [2] | [19] | [3] | [7] | [9] | [12] | [14] | [16] | [18]
active: [4] 8.45 µM | [5] 1.47 µM | [6] 2.78 µM | [8] 2.77 µM | [10] 4.21 µM | [11] 5.26 µM | [13] 2.74 µM | [15] 4 µM | [17] 18 µM

S=C1NCCN1
inactive: [1] | [2] | [19] | [3] | [4] | [5] | [6] | [7] | [8] | [9] | [10] | [11] | [12] | [13] | [14] | [15] | [16] | [17] | [18]

Nc1c(Cl)cc([N+](=O)[O-])cc1Cl
active: [19] 3.97 µM | [8] 27.6 µM | [13] 4.71 µM
inactive: [1] | [2] | [3] | [4] | [5] | [6] | [7] | [9] | [10] | [11] | [12] | [14] | [15] | [16] | [17] | [18]

CC1(C(=O)Nc2ccc(O)c(Cl)c2Cl)CCCCC1
inactive: [1] | [2] | [19] | [4] | [5] | [6] | [7] | [8] | [9] | [10] | [11] | [12] | [13] | [14] | [15] | [16] | [17] | [18]

CNc1cnn(-c2cccc(C(F)(F)F)c2)c(=O)c1Cl
inactive: [1] | [2] | [19] | [3] | [4] | [5] | [6] | [7] | [8] | [9] | [10] | [11] | [12] | [13] | [14] | [15] | [16] | [17] | [18]

CC[C@H](C)[C@H]1O[C@]2(C=C[C@@H]1C)C[C@@H]1C[C@@H](C/C=C(\C)[C@@H](O[C@H]3C[C@H](OC)[C@@H](O[C@H]4C[C@H](OC)[C@@H](NC)[C@H](C)O4)[C@H](C)O3)[C@@H](C)/C=C/C=C3\CO[C@@H]4[C@H](O)C(C)=C[C@@H](C(=O)O1)[C@]34O)O2
inactive: [1] | [2]
active: [19] 4.28 µM | [3] 12.3 µM | [4] 12 µM | [5] 5.53 µM | [6] 11.7 µM | [7] 6.99 µM | [8] 1.43 µM | [9] 2.85 µM | [10] 3.85 µM | [11] 4.4 µM | [12] 5.27 µM | [13] 6.78 µM | [14] 4.8 µM | [15] 2.08 µM | [16] 9.03 µM | [17] 8.17 µM | [18] 5.84 µM

CC(COc1ccc(Oc2ccccc2)cc1)Oc1ccccn1 (stereo unspecified)
active: [8] 10.8 µM
inactive: [1] | [2] | [19] | [3] | [4] | [5] | [6] | [7] | [9] | [10] | [11] | [12] | [13] | [14] | [15] | [16] | [17] | [18]
